Screening results deposited in PubChem BioAssay by several laboratories.
Only some compounds are listed: those with a hit (about 4.2% of all), similar ones and a draw of the others.
tim23-1 inh: inhibits growth of tim23-1 mutant yeast; actives 1.3% (n = 330,000); S. cerevisiae tim23-1 growth, BacTiter-Glo luminescence, 24 h; AID 463212; inhibition, % at 20 µM;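 active = growth inhibition of the mutant yeast at or above 50%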;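 also: temperature-sensitive mutant grown at 25 °C; plate controls were DMSO-treated mutant yeast for no effect and medium wells lacking yeast for full effect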
NLRP3 yeast inh: NALP3 inhibition in yeast; Yeast reconstituted NLRP3/ASC/caspase-1, beta-gal luminescence, 24 h; inhibition, % at 10 µM; actives 0.39% (n = 330,000); AID 2825;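 active = inhibition of 50% or more; inactive = inhibition below 50%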;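 also: plate controls were induced DMSO wells for no effect and uninduced yeast grown without galactose for full effect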
NALP1 inh: NALP1 inhibition. inhibition, % at 10 µM. S. cerevisiae NALP1/ASC/caspase-1 growth, X-gal OD620, 72 h. AID 2071. actives 0.61% (n = 280,000); in the data active = inhibition mostly above about 24%, no sharp cut-off; inactive = mostly below about 32%
tim10-1 inh: inhibits growth of tim10-1 mutant yeast | S. cerevisiae tim10-1 ts strain growth, BacTiter-Glo, 24 h | inhibition, % at 20 µM | actives 2.2% (n = 330,000) | AID 463190;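 active = inhibition of at least 40%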;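 also: mutant grown at 25 °C; 0% = DMSO wells with yeast and 100% = wells holding no yeast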
V-ATPase pH: yeast V-ATPase proton transport regulation by pHLuorin; S. cerevisiae, pHLuorin cytosolic pH fluorescence; response, % at 10 µM; actives 0.37% (n = 350,000); AID 504577; in the data active = response mostly above about 7.3%, no sharp cut-off; inactive = mostly below about 5.4%; also: actives read high
TIM10 inh: TIM10 yeast growth inhibition. S. cerevisiae TIM10 strain growth, BacTiter-Glo luminescence, 24 h. inhibition, % at 10 µM. actives 1.4% (n = 330,000);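 active = inhibition of 40% or more at the single tested concentration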;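 also: wild-type TIM10 isogenic control strain grown at permissive 25 °C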
tim23-1 conf: tim23-1 yeast growth inhibition, confirmed; shares compounds with tim23-1 inh; S. cerevisiae tim23-1 growth, BacTiter-Glo luminescence, 24 h; inhibition, % at 20 µM; actives 83% (n = 4,400);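 active = inhibition above about 39% in either of two replicate wells at 20 µM, limit read from the data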;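 also: temperature-sensitive tim23-1 mutant grown at 25 °C; 0% = DMSO wells with yeast and 100% = medium wells without yeast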
* hit, by the source's call; x = not tested or not shown.

SMILES | tim23-1 inh | NLRP3 yeast inh | NALP1 inh | tim10-1 inh | V-ATPase pH | TIM10 inh | tim23-1 conf
Cn1nnnc1SCC(=O)NC(=O)c1cccc([N+](=O)[O-])c1 | 3 | -1 | x | 15 | 3 | -5 | x
CC1(C)CC2CC(C)(CN2C(=O)c2cc(-c3ccc(O)cc3)on2)C1 (stereo not drawn) | 53* | 12 | 2 | -36 | -6 | -6 | 48*
COC(=O)[C@]1(CC(C)C)N[C@H](c2ccc(-c3ccc(Cl)c(Cl)c3)cc2)[C@@H]2C(=O)N(C)C(=O)[C@@H]21 | 28 | 16 | x | 24 | -1 | 29 | x
Cc1ccccc1CSc1nsc(N)n1 | 52* | 6 | 3 | 35 | 5 | 11 | 50*
CC(C)(C)NC(=O)C12CCC(C)(c3nc4ccccc4nc31)C2(C)C (stereo not drawn) | 53* | 14 | -6 | 39 | 0 | 38 | 37
CCCc1nnc(NC(=O)c2nc(S(=O)(=O)Cc3cccc(C)c3)ncc2Cl)s1 | 6 | 5 | -24 | 23 | 0 | 7 | x
COc1ccc(S(=O)(=O)N2CCN(C(=O)c3ccc4ccccc4n3)CC2)cc1 | 58* | 22 | x | 38 | 2 | 36 | 61*
Clc1cccc(Cl)c1CNc1ccc(N2CCCC2)cc1 | 25 | 15 | 19 | 18 | x | -2 | x
OC[C@@H]1[C@@H](c2ccc(Cl)cc2)C(c2ccccc2)=NN1c1ccccc1 | 53* | x | x | 17 | 2 | 6 | 34
Cc1cccc(C(=O)OCC(=O)NC23CC4CC(CC(C4)C2)C3)c1O | 56* | 22 | x | 14 | -3 | 38 | 56*
CCOc1cc(C(=O)N(C)CC(=O)Nc2cccc(F)c2)ccc1OCC(=O)N1CCCCC1 | 6 | -8 | x | -7 | 2 | -7 | x
CCCNC(=S)Nc1cc2oc3ccccc3c2cc1OC | 52* | 31 | 8 | 27 | 2 | 29 | 52*
O=C1C(Cl)=C(Nc2ccccc2)C(=O)c2ccccc21 | x | x | 45 | x | 0 | x | x
N#C/C(N)=C(/C#N)N=Cc1cccc(Cl)c1 | 52* | 6 | x | -11 | 2 | 1 | 52*
Cc1ccc(S(=O)(=O)N2[C@@H](c3ccc(C(C)(C)C)cc3)C(C(=O)O)=CC[C@H]2c2cccc(Cl)c2)cc1 | 53* | -7 | x | 19 | -1 | 20 | 44*
CC1=C(C#N)c2nc(N)c(C#N)c(C)c2/C1=C\c1ccc(OCC(=O)O)c(Cl)c1 | 54* | 10 | 17 | 37 | 0 | 18 | 49*
CC(=O)Nc1ccc(OS(=O)(=O)c2cc(Cl)ccc2C)cc1 | 52* | 35 | 6 | 19 | -3 | 1 | 46*
Cc1noc(C)c1C(=O)Nc1nnc(-c2ccccc2)s1 | 9 | 14 | -8 | 4 | -2 | -12 | x
CC(C)CCNc1nc(N)c([N+](=O)[O-])c(N2CCCCCC2)n1 | 50* | 41 | 15 | 21 | 2 | 26 | 32
Fc1cccc(F)c1-n1c(CN2CCCC2)csc1=S | 7 | 15 | 15 | 12 | -3 | 7 | x
Cc1ccc(NC(=O)CN2CCN(C)CC2)cc1S(=O)(=O)N1CCOCC1 | -77 | 8 | x | -26 | 0 | -22 | x
CC(=O)N/C(=C\c1ccccc1)C(=O)OCc1cccc(S(=O)(=O)N(C)C)c1 | x | x | 18 | x | 0 | x | x
COc1ccc(NC(=O)c2cc3ccccc3cc2OC)cc1 | 50* | 21 | 20 | -26 | -5 | -19 | 36
Brc1cc(Br)c2nc(-c3cccs3)ccc2c1 | 5 | 4 | 2 | 15 | 6 | 3 | x
COC(=O)c1cc(NC(=O)c2ccccc2)c(=O)oc1C | 17 | -5 | 7 | 12 | -14 | 19 | x
O=C(Nc1ccc(C(=O)N2CCN(c3ccccc3F)CC2)cc1)C1=CSCCO1 | 53* | 20 | 18 | 39 | -7 | 29 | 42*
Cc1ccc(S(=O)(=O)N2[C@@H](c3ccc(C(C)(C)C)cc3)C(C(=O)O)=CC[C@H]2c2ccc(Cl)c(Cl)c2)cc1 | 63* | 15 | x | -20 | 1 | 33 | -29
O=C(Nc1nc2ccccc2n1CCN1CCOCC1)c1ccccc1 | 18 | 7 | -36 | 8 | 2 | -2 | x
CCc1ccc(OCCNc2cc(N3CCNC(C)C3)ccc2[N+](=O)[O-])cc1 (stereo not drawn) | 57* | 24 | x | 27 | 2 | 18 | 59*
